{"source": "paper PMC4552634", "about": "“A New Set of Chemical Starting Points with Plasmodium falciparum Transmission-Blocking Potential for Antimalarial Drug Discovery” (PLoS ONE, 2015)", "note": "About 3,200 (25%) of roughly 13,000 compounds showed an effect of 50% or more. This is one part of the list.", "data": [{"test_system": "P. falciparum stage V gametocytes", "design": "BacTiter-Glo ATP luminescence viability of purified stage V gametocytes in 384-well plates, per cent inhibition versus DMSO", "conditions": "48 h, 5 µM; inhibitor", "units": {"% Inhibition": "%"}, "values": [{"smiles": "CNC(=O)c1ccccc1Nc1nc(Nc2ccc(C(=O)O)cc2)ncc1Cl", "note": "[TCMDC-133803]", "% Inhibition": -5.909}, {"smiles": "Cc1cccc(CN2CCCN(Cc3ccc(C(=O)Nc4ccc(Cl)cc4)cc3)CC2)c1", "note": "[TCMDC-136407]", "% Inhibition": 32.89}, {"smiles": "Cc1cccc(C)c1N1CCN(C2CCC(NC(=O)/C=C/c3ccccc3)CC2)CC1", "note": "(stereo not drawn) [TCMDC-132881]", "% Inhibition": -29.57}, {"smiles": "CNC(=O)c1cnc(Nc2ccc(N3CCOCC3)cc2)nc1Nc1cccc(O)c1", "note": "[TCMDC-141385]", "% Inhibition": -8.649}, {"smiles": "O=C(Cn1c(CCc2cccc(F)c2F)nc(=O)c2cccnc21)N(Cc1ccc(-c2ccc(C(F)(F)F)cc2)cc1)C1CCN(C2CCOCC2)CC1", "note": "[TCMDC-136501]", "% Inhibition": 53.37}, {"smiles": "O=C(c1ccc(O)c(-c2cc(Cl)cc(Cl)c2)c1)N(CCO)CCO", "note": "[TCMDC-140160]", "% Inhibition": -5.034}, {"smiles": "CN1CCC(COC(=O)C(O)(c2ccccc2)c2ccccc2)C1", "note": "(stereo not drawn) [TCMDC-131375]", "% Inhibition": 2.294}, {"smiles": "COC(=O)Cc1ccc(N)c2ccccc12", "note": "[TCMDC-139173]", "% Inhibition": -43.46}, {"smiles": "CCN(CC)CCN(Cc1ccc(-c2ccc(C(F)(F)F)cc2)cc1)C(=O)Cn1c(CCc2cccc(F)c2F)nc(=O)c2sccc21", "note": "[TCMDC-140937]", "% Inhibition": 80.29}, {"smiles": "CC(=O)NCCNCc1cccc(C(=O)NCc2cccc(C(F)(F)F)c2)c1", "note": "[TCMDC-140900]", "% Inhibition": 22.07}, {"smiles": "CS(=O)(=O)c1ccc2nc(-c3cc(-c4cccc(F)c4)cnc3N)[nH]c2c1", "note": "[TCMDC-133134]", "% Inhibition": 32.71}, {"smiles": "O=C(Nc1cccc(C(F)(F)F)c1)NC1CCN(c2ccnc3cc(Cl)ccc23)C1", "note": "(stereo not shown) [TCMDC-133406]", "% Inhibition": -28.21}, {"smiles": "Cc1ccc(C(C(=O)Nc2ccc(N3CCNCC3)c(Cl)c2)c2ccccc2)cc1", "note": "(stereo not drawn) [TCMDC-134292]", "% Inhibition": 32.74}, {"smiles": "CCn1c(-c2nonc2N)nc2c(-c3cccc(NC(=O)Nc4ccc(C#N)cc4)c3)ncc(OCCCN)c21", "note": "[TCMDC-136194]", "% Inhibition": 88.46}, {"smiles": "CCCC(C)Nc1nc(C)cc(N[C@@H](CC(C)C)C(=O)Nc2ccc(OC)cc2)n1", "note": "(stereo partly shown) [TCMDC-134896]", "% Inhibition": -21.51}, {"smiles": "C=CCOC(=O)N1CCC(CNCc2ccc(-c3ccc(-c4nc5cc(C(F)(F)F)ccc5[nH]4)cc3)cc2)C1.O=C(O)C(F)(F)F", "note": "(stereo not shown) [TCMDC-133041]", "% Inhibition": -74.05}, {"smiles": "COc1cc(NC(=O)/C=C/c2cccc3ccoc23)ccc1OCCN(C(C)C)C(C)C", "note": "[TCMDC-139958]", "% Inhibition": 3.846}, {"smiles": "COCn1ccc2c3c(N)nc(N)nc3ccc21", "note": "[TCMDC-137505]", "% Inhibition": 0.2853}, {"smiles": "Cc1cccc(C(=O)Nc2ccnc(N3CCC(N(C)Cc4ccc(C#N)cc4)CC3)c2)c1", "note": "[TCMDC-134977]", "% Inhibition": 5.364}, {"smiles": "Cc1ccc(NCc2cccc(F)c2)cc1S(=O)(=O)N[C@@H]1CCN(C#N)C1", "note": "[TCMDC-134125]", "% Inhibition": -7.553}, {"smiles": "Cc1cc(N2CCCC2=O)ccc1-c1ccc(C(=O)N2CCC(Oc3cccc(Cl)c3)CC2)cc1", "note": "[TCMDC-136525]", "% Inhibition": -32.31}, {"smiles": "CN(C)Cc1ccc(CN2CCN(CCOc3ccc(-c4ccc(Cl)cc4)cc3)CC2)o1", "note": "[TCMDC-138673]", "% Inhibition": 36.52}, {"smiles": "COc1cccc(CC(=O)NC2CCN(c3ccnc4cc(Cl)ccc34)C2)c1", "note": "(stereo not shown) [TCMDC-133664]", "% Inhibition": 6.238}, {"smiles": "CC[C@@H]([C@@H](Cc1cc2ccccc2s1)C(=O)N[C@@H](CCCCNC(=O)OCc1ccccc1)C(=O)Nc1ccccn1)N(O)C=O", "note": "[TCMDC-138086]", "% Inhibition": 8.625}, {"smiles": "Cc1ccccc1N1CCN(c2ccc(C(=O)NC(C)C)cn2)CC1", "note": "[TCMDC-134577]", "% Inhibition": -17.52}, {"smiles": "O=C(Cc1cccc(O)c1)NCC(Cc1ccc(O)cc1)c1ccccc1", "note": "(stereo not shown) [TCMDC-138482]", "% Inhibition": 7.528}, {"smiles": "CC(Sc1n[nH]c(-c2ccccc2Br)n1)C(=O)Nc1ccc(F)cc1", "note": "(stereo not drawn) [TCMDC-125115]", "% Inhibition": -62.46}, {"smiles": "O=C(Nc1ccc(OC2CCN(Cc3ccccc3)CC2)c(Cl)c1)c1ccco1", "note": "[TCMDC-133966]", "% Inhibition": 63.08}, {"smiles": "Cc1ccc2nc(C)n(C3CCN(C(=O)Cc4ccc(F)c(F)c4)CC3)c2c1", "note": "[TCMDC-124793]", "% Inhibition": 84.63}, {"smiles": "CC(C)c1nc2c(N)nc(N)nc2nc1N", "note": "[TCMDC-141986]", "% Inhibition": 9.894}, {"smiles": "O=C(NCCCCCN1CCC(c2c[nH]c3ccccc23)CC1)Nc1cccc(Br)c1", "note": "[TCMDC-139116]", "% Inhibition": -20.19}, {"smiles": "CC(C)CNCc1cccc(-c2cccc(CN(C(=O)Nc3ccccc3)C3CCN(Cc4ccccc4)CC3)c2)c1", "note": "[TCMDC-140584]", "% Inhibition": 53.9}, {"smiles": "O=C(Nc1ccon1)c1cc(-c2cccnc2)nc2ccc(Cl)cc12", "note": "[TCMDC-124360]", "% Inhibition": -4.584}, {"smiles": "CC(=O)Nc1nc(C(=O)Nc2cccc(-c3cccc(-c4nc5ccc(F)cc5[nH]4)c3)c2)cs1", "note": "[TCMDC-137124]", "% Inhibition": 18.32}, {"smiles": "N#Cc1cccc(CN2CCCN(Cc3ccc(C(=O)Nc4ccc(Cl)cc4)cc3)CC2)c1", "note": "[TCMDC-136403]", "% Inhibition": 58.71}, {"smiles": "CCC(C)NCC(O)(c1ccc(Cl)cc1)c1ccc(Cl)cc1", "note": "(stereo not shown) [TCMDC-123502]", "% Inhibition": 68.55}, {"smiles": "Cc1cccc2[nH]c(-c3ccc(-c4cccc(CNCCCN5CCCC5=O)c4)cc3)nc12", "note": "[TCMDC-132758]", "% Inhibition": 19.9}, {"smiles": "COc1ccc(NC(=O)NC2CCN(CCCCCNC(=O)/C=C/c3ccc(Cl)c(Cl)c3)C2)c(OC)c1", "note": "(stereo not shown) [TCMDC-139525]", "% Inhibition": 95.6}, {"smiles": "CC1C(c2cccc(Cl)c2)OCC(C)(C)N1C(=O)CCN1CCCCC1", "note": "(stereo not drawn) [TCMDC-137873]", "% Inhibition": -11.63}, {"smiles": "Cc1cccc2[nH]c(-c3ccc(-c4cccc(NC(=O)NCc5cccc(F)c5)c4)cc3)nc12", "note": "[TCMDC-133295]", "% Inhibition": 32.47}, {"smiles": "O=C(Cc1cnc[nH]1)Nc1cccc(-c2cccc(-c3nc4ccc(F)cc4[nH]3)c2)c1", "note": "[TCMDC-136943]", "% Inhibition": 10.3}, {"smiles": "Cc1cccc(Cn2c(C(N)=O)nn(-c3ccc([N+](=O)[O-])cc3C#N)c2=S)c1", "note": "[TCMDC-134720]", "% Inhibition": 78.61}, {"smiles": "O=C(Nc1ccc(CCN2CCC(c3nc(COCC(F)(F)F)c(-c4ccccc4)o3)CC2)cc1)c1ccc(F)cc1", "note": "[TCMDC-131904]", "% Inhibition": -33.25}]}]}
